# The supplement of paper PMC4466140
# Key:
# Assay in all cases: SPOT peptide array binding signal intensity (averaged, normalized) (arbitrary units (background-subtracted, floor 0; scale differs between SH3 domains)); higher = stronger binding of the SH3 domain to the peptide
# AgAbp1 = target: AgAbp1
# How it was run: (§1)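 Peptides were synthetic 15-mers on cellulose membranes, with every cysteine replaced by serine. They were incubated overnight at 4°C with GST-SH3 domains from four yeast species at 10 μg/ml in TBS-based blocking buffer. Binding signal, the replicate-averaged normalized and background-subtracted spot intensity, is in arbitrary units that differ between domains.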
# AgBbc1 = target: AgBbc1
# How it was run: as §1
# AgBem1-D1 = target: AgBem1-D1
# How it was run: as §1
# AgBzz1-D1 = target: AgBzz1-D1
# How it was run: as §1
# AgBzz1-D2 = target: AgBzz1-D2
# How it was run: as §1
# AgCyk3 = target: AgCyk3
# How it was run: as §1
# AgFus1 = target: AgFus1
# How it was run: as §1
# AgHof1 = target: AgHof1
# How it was run: as §1
# AgHse1 = target: AgHse1
# How it was run: as §1
# AgLsb1 = target: AgLsb1
# How it was run: as §1
# AgLsb4 = target: AgLsb4
# How it was run: as §1
# AgMyo5 = target: AgMyo5
# How it was run: as §1
# AgNbp2 = target: AgNbp2
# How it was run: as §1
# AgRvs167 = target: AgRvs167
# How it was run: as §1
# AgSho1 = target: AgSho1
# How it was run: as §1
# AgSla1-D1-D2 = target: AgSla1-D1-D2
# How it was run: as §1
# AgSla1-D3 = target: AgSla1-D3
# How it was run: as §1
# CaAbp1-D1 = target: CaAbp1-D1
# How it was run: as §1
# CaAbp1-D2 = target: CaAbp1-D2
# How it was run: as §1
# CaBbc1 = target: CaBbc1
# How it was run: as §1
# CaBem1-D1 = target: CaBem1-D1
# How it was run: as §1
# CaBzz1-D1 = target: CaBzz1-D1
# How it was run: as §1
# CaBzz1-D2 = target: CaBzz1-D2
# How it was run: as §1
# CaCyk3 = target: CaCyk3
# How it was run: as §1
# CaFus1 = target: CaFus1
# How it was run: as §1
# CaHof1 = target: CaHof1
# How it was run: as §1
# CaHse1 = target: CaHse1
# How it was run: as §1
# CaLsb1 = target: CaLsb1
# How it was run: as §1
# CaLsb4 = target: CaLsb4
# How it was run: as §1
# CaMyo5 = target: CaMyo5
# How it was run: as §1
# CaNbp2 = target: CaNbp2
# How it was run: as §1
# CaRvs167 = target: CaRvs167
# How it was run: as §1
# CaRvs167-3 = target: CaRvs167-3
# How it was run: as §1
# CaSho1 = target: CaSho1
# How it was run: as §1
# CaSla1-D1-D2 = target: CaSla1-D1-D2
# How it was run: as §1
# CaSla1-D3 = target: CaSla1-D3
# How it was run: as §1
# ScAbp1 = target: ScAbp1
# How it was run: as §1
# ScBbc1 = target: ScBbc1
# How it was run: as §1
# ScBem1-D1 = target: ScBem1-D1
# How it was run: as §1
# ScBzz1-D1 = target: ScBzz1-D1
# How it was run: as §1
# ScBzz1-D2 = target: ScBzz1-D2
# How it was run: as §1
# ScCyk3 = target: ScCyk3
# How it was run: as §1
# ScFus1 = target: ScFus1
# How it was run: as §1
# ScHof1 = target: ScHof1
# How it was run: as §1
# ScHse1 = target: ScHse1
# How it was run: as §1
# ScLsb1 = target: ScLsb1
# How it was run: as §1
# ScLsb2 = target: ScLsb2
# How it was run: as §1
# ScLsb3 = target: ScLsb3
# How it was run: as §1
# ScLsb4 = target: ScLsb4
# How it was run: as §1
# ScMyo3 = target: ScMyo3
# How it was run: as §1
# ScMyo5 = target: ScMyo5
# How it was run: as §1
# ScNbp2 = target: ScNbp2
# How it was run: as §1
# ScPex13 = target: ScPex13
# How it was run: as §1
# ScRvs167 = target: ScRvs167
# How it was run: as §1
# ScSho1 = target: ScSho1
# How it was run: as §1
# ScSla1-D1-D2 = target: ScSla1-D1-D2
# How it was run: as §1
# ScSla1-D3 = target: ScSla1-D3
# How it was run: as §1
# SpAbp1-D1 = target: SpAbp1-D1
# How it was run: as §1
# SpBbc1 = target: SpBbc1
# How it was run: as §1
# SpBzz1-D1 = target: SpBzz1-D1
# How it was run: as §1
# SpBzz1-D2 = target: SpBzz1-D2
# How it was run: as §1
# SpCyk3 = target: SpCyk3
# How it was run: as §1
# SpHof1 = target: SpHof1
# How it was run: as §1
# SpHof1-2 = target: SpHof1-2
# How it was run: as §1
# SpHof1-3 = target: SpHof1-3
# How it was run: as §1
# SpHse1 = target: SpHse1
# How it was run: as §1
# SpLsb1 = target: SpLsb1
# How it was run: as §1
# SpLsb4 = target: SpLsb4
# How it was run: as §1
# SpMyo1 = target: SpMyo1
# How it was run: as §1
# SpNbp2 = target: SpNbp2
# How it was run: as §1
# SpPex13 = target: SpPex13
# How it was run: as §1
# SpRvs167 = target: SpRvs167
# How it was run: as §1
# SpSla1-D1-D2 = target: SpSla1-D1-D2
# How it was run: as §1
# SpSla1-D3 = target: SpSla1-D3
# How it was run: as §1
binder,measurement,setting,value
NMLSRPRLAKLPSIR,SPOT peptide array binding signal intensity,AgAbp1,124
same,SPOT peptide array binding signal intensity,AgBbc1,16.5
same,SPOT peptide array binding signal intensity,AgBem1-D1,394
same,SPOT peptide array binding signal intensity,AgBzz1-D1,23
same,SPOT peptide array binding signal intensity,AgBzz1-D2,3
same,SPOT peptide array binding signal intensity,AgCyk3,≤ 0
same,SPOT peptide array binding signal intensity,AgFus1,458
same,SPOT peptide array binding signal intensity,AgHof1,331
same,SPOT peptide array binding signal intensity,AgHse1,2140
same,SPOT peptide array binding signal intensity,AgLsb1,3.25
same,SPOT peptide array binding signal intensity,AgLsb4,59
same,SPOT peptide array binding signal intensity,AgMyo5,≤ 0
same,SPOT peptide array binding signal intensity,AgNbp2,362
same,SPOT peptide array binding signal intensity,AgRvs167,4.33
same,SPOT peptide array binding signal intensity,AgSho1,388
same,SPOT peptide array binding signal intensity,AgSla1-D1-D2,27
same,SPOT peptide array binding signal intensity,AgSla1-D3,4.5
same,SPOT peptide array binding signal intensity,CaAbp1-D1,822
same,SPOT peptide array binding signal intensity,CaAbp1-D2,754
same,SPOT peptide array binding signal intensity,CaBbc1,165
same,SPOT peptide array binding signal intensity,CaBem1-D1,526
same,SPOT peptide array binding signal intensity,CaBzz1-D1,184
same,SPOT peptide array binding signal intensity,CaBzz1-D2,69.8
same,SPOT peptide array binding signal intensity,CaCyk3,46
same,SPOT peptide array binding signal intensity,CaFus1,1210
same,SPOT peptide array binding signal intensity,CaHof1,0.25
same,SPOT peptide array binding signal intensity,CaHse1,183
same,SPOT peptide array binding signal intensity,CaLsb1,2
same,SPOT peptide array binding signal intensity,CaLsb4,290
same,SPOT peptide array binding signal intensity,CaMyo5,46.5
same,SPOT peptide array binding signal intensity,CaNbp2,1250
same,SPOT peptide array binding signal intensity,CaRvs167,97.2
same,SPOT peptide array binding signal intensity,CaRvs167-3,60.5
same,SPOT peptide array binding signal intensity,CaSho1,1490
same,SPOT peptide array binding signal intensity,CaSla1-D1-D2,663
same,SPOT peptide array binding signal intensity,CaSla1-D3,254
same,SPOT peptide array binding signal intensity,ScAbp1,424
same,SPOT peptide array binding signal intensity,ScBbc1,3.5
same,SPOT peptide array binding signal intensity,ScBem1-D1,21
same,SPOT peptide array binding signal intensity,ScBzz1-D1,22
same,SPOT peptide array binding signal intensity,ScBzz1-D2,29.5
same,SPOT peptide array binding signal intensity,ScCyk3,35
same,SPOT peptide array binding signal intensity,ScFus1,826
same,SPOT peptide array binding signal intensity,ScHof1,28
same,SPOT peptide array binding signal intensity,ScHse1,2110
same,SPOT peptide array binding signal intensity,ScLsb1,71.5
same,SPOT peptide array binding signal intensity,ScLsb2,≤ 0
same,SPOT peptide array binding signal intensity,ScLsb3,570
same,SPOT peptide array binding signal intensity,ScLsb4,112
same,SPOT peptide array binding signal intensity,ScMyo3,13.5
same,SPOT peptide array binding signal intensity,ScMyo5,≤ 0
same,SPOT peptide array binding signal intensity,ScNbp2,370
same,SPOT peptide array binding signal intensity,ScPex13,142
same,SPOT peptide array binding signal intensity,ScRvs167,43
same,SPOT peptide array binding signal intensity,ScSho1,962
same,SPOT peptide array binding signal intensity,ScSla1-D1-D2,389
same,SPOT peptide array binding signal intensity,ScSla1-D3,418
same,SPOT peptide array binding signal intensity,SpAbp1-D1,610
same,SPOT peptide array binding signal intensity,SpBbc1,1
same,SPOT peptide array binding signal intensity,SpBzz1-D1,333
KNRKNLPTIPIRLSG,SPOT peptide array binding signal intensity,CaNbp2,398
same,SPOT peptide array binding signal intensity,CaRvs167,283
same,SPOT peptide array binding signal intensity,CaRvs167-3,23.8
same,SPOT peptide array binding signal intensity,CaSho1,1100
same,SPOT peptide array binding signal intensity,CaSla1-D1-D2,672
same,SPOT peptide array binding signal intensity,CaSla1-D3,≤ 0
same,SPOT peptide array binding signal intensity,ScAbp1,634
same,SPOT peptide array binding signal intensity,ScBbc1,46.8
same,SPOT peptide array binding signal intensity,ScBem1-D1,19
same,SPOT peptide array binding signal intensity,ScBzz1-D1,35.5
same,SPOT peptide array binding signal intensity,ScBzz1-D2,7
same,SPOT peptide array binding signal intensity,ScCyk3,17
same,SPOT peptide array binding signal intensity,ScFus1,63
same,SPOT peptide array binding signal intensity,ScHof1,3
same,SPOT peptide array binding signal intensity,ScHse1,582
same,SPOT peptide array binding signal intensity,ScLsb1,462
same,SPOT peptide array binding signal intensity,ScLsb2,824
same,SPOT peptide array binding signal intensity,ScLsb3,2010
same,SPOT peptide array binding signal intensity,ScLsb4,80
same,SPOT peptide array binding signal intensity,ScMyo3,4.5
same,SPOT peptide array binding signal intensity,ScMyo5,1
same,SPOT peptide array binding signal intensity,ScNbp2,1180
same,SPOT peptide array binding signal intensity,ScPex13,148
same,SPOT peptide array binding signal intensity,ScRvs167,774
same,SPOT peptide array binding signal intensity,ScSho1,5890
same,SPOT peptide array binding signal intensity,ScSla1-D1-D2,2930
same,SPOT peptide array binding signal intensity,ScSla1-D3,27.8
same,SPOT peptide array binding signal intensity,SpAbp1-D1,1210
same,SPOT peptide array binding signal intensity,SpBbc1,5.5
same,SPOT peptide array binding signal intensity,SpBzz1-D1,512
same,SPOT peptide array binding signal intensity,SpBzz1-D2,1.5
same,SPOT peptide array binding signal intensity,SpCyk3,23.5
same,SPOT peptide array binding signal intensity,SpHof1,1400
same,SPOT peptide array binding signal intensity,SpHof1-2,2230
same,SPOT peptide array binding signal intensity,SpHof1-3,1490
same,SPOT peptide array binding signal intensity,SpHse1,166
same,SPOT peptide array binding signal intensity,SpLsb1,510
same,SPOT peptide array binding signal intensity,SpLsb4,2330
same,SPOT peptide array binding signal intensity,SpMyo1,25
same,SPOT peptide array binding signal intensity,SpNbp2,336
same,SPOT peptide array binding signal intensity,SpPex13,9.5
same,SPOT peptide array binding signal intensity,SpRvs167,1010
same,SPOT peptide array binding signal intensity,SpSla1-D1-D2,1490
same,SPOT peptide array binding signal intensity,SpSla1-D3,6
